Results taken from PubChem BioAssay (NCATS).
Records with an inconclusive call do not appear. Values without a mark were called inactive. Calls follow the shape of the dose curve; as a rule, active = well fitted curve in the direction sought with a large enough effect; inconclusive = small, poorly fitted or top-dose-only effect, or another doubt; inactive = no such curve, though single readings can be large; an effect the other way counts as inactive or inconclusive.

Biological target: Protein phosphatase 1D (Homo sapiens) (UniProt O15297)
Sequence (O15297 whole entry, looked up): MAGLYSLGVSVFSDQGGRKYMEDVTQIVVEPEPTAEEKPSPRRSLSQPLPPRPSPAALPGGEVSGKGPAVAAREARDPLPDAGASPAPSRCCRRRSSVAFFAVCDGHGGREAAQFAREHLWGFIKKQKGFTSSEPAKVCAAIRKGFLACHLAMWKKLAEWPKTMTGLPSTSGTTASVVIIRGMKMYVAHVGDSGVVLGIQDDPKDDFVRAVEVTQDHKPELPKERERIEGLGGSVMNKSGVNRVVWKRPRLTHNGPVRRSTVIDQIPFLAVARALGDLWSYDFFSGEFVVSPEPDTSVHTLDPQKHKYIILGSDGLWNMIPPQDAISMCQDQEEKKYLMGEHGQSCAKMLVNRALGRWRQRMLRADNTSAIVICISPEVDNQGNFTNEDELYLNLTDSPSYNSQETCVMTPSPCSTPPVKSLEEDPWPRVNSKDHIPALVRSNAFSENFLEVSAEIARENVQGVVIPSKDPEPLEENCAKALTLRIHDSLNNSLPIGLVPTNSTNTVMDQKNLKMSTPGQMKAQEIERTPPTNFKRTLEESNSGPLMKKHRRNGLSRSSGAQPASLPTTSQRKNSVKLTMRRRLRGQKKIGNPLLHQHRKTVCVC
Experiment: RapidFire Mass Spectrometry qHTS Assay for Modulators of WT P53-Induced Phosphatase 1 (WIP1) (AID 1347424);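 also: amount of dephosphorylated VEPPL-S-QETFS peptide product formed by WIP1; plate controls were DMSO wells for no effect and GSK830371 inhibitor control at 10 µM for full effect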
Conditions: WIP1 dephosphorylation of phosphopeptide, RapidFire MS; series mostly up to 63 µM; activity change, negative = inhibition: at the top concentration
How it was run: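 WIP1 (10 nM final) was preincubated 1 h at room temperature with compounds in Tris-HCl pH 7.5, 30 mM MgCl2, TCEP, EGTA, BSA; 2 uM VEPPL-pS-QETFS phosphopeptide was added for 5 min, quenched with formic acid, and dephosphorylated product quantified by RapidFire MS.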

| Compound | activity change, negative = inhibition |
| --- | --- |
| O=C(OC1C[C@H]2CC[C@@H](C1)[N+]21CCCC1)C(O)(c1ccccc1)c1ccccc1 (some centres undefined) | -0.669% |
| Cn1c(NCCN(CCO)CCCc2ccc([N+](=O)[O-])cc2)cc(=O)n(C)c1=O | -3.09% |
| Cc1cc(C2CCCCC2)n(O)c(=O)c1 | 16.2% |
| CC(C)[C@H](N)C(=O)OCCOCn1cnc2c(=O)[nH]c(N)nc21 | 2.65% |
| Cc1nc2n(c(=O)c1CCN1CCC(c3noc4cc(F)ccc34)CC1)CCCC2 | 5% |
| Cc1ccc(C(=O)c2cc(O)c(O)c([N+](=O)[O-])c2)cc1 | -7.53% |
| COc1c2occc2cc2ccc(=O)oc12 | 1.61% |
| CC1=C(C(=O)O)N2C(=O)[C@@H](NC(=O)[C@H](N)C3=CCC=CC3)[C@H]2SC1 | -7.78% |
| Cc1cccc(C)c1OCC(=O)N[C@@H](Cc1ccccc1)[C@@H](O)C[C@H](Cc1ccccc1)NC(=O)[C@H](C(C)C)N1CCCNC1=O | 44.8% |
| CCN(CCO)CCCC(C)Nc1ccnc2cc(Cl)ccc12 (centres undefined) | -4.11% [at 6.17 µM] |
| Clc1ccc(C(Cn2ccnc2)OCc2c(Cl)cccc2Cl)c(Cl)c1 (centres undefined) | 43.6% |
| COc1cc(OC)c(C(=O)CCCN2CCCC2)c(OC)c1 | 9.8% |
| O=C(NC(Cc1cc(=O)[nH]c2ccccc12)C(=O)O)c1ccc(Cl)cc1 (centres undefined) | 2.79% |
| NNc1nncc2ccccc12 | 4.41% [at 26.6 µM] |
| COc1cc2nc(N3CCN(C(=O)C4CCCO4)CC3)nc(N)c2cc1OC (centres undefined) | -2.95% |
| S=c1nc[nH]c2nc[nH]c12 | -3.61% |

Biological target: Protein phosphatase 1D (Homo sapiens) (UniProt O15297)
Experiment: Rhodamine-PBP qHTS Assay for Modulators of WT P53-Induced Phosphatase 1 (WIP1) (AID 1347425); also: % of control where 0% means no effect
Conditions: recombinant WIP1, Rhodamine-PBP phosphate fluorescence, real-time; series mostly up to 57.5 µM; activity change, negative = inhibition: at the top concentration
How it was run: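 The read-out is the change in Rhodamine-PBP fluorescence (f1 - f0, ex 525/em 598 nm) as Pi is released, read each minute for 11 min. Final reaction: 5 nM WIP1, 10 uM phosphopeptide VEPPL-pS-QETFS, 10 uM Rh-PBP, 50 mM Tris-HCl pH 7.5, 30 mM MgCl2. Compound was preincubated with enzyme for 1 hour at room temperature.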

| Compound | activity change, negative = inhibition |
| --- | --- |
| Cc1nccn1CC1CCc2c(c3ccccc3n2C)C1=O (centres undefined) | -20.8% |
| CCCOc1ccc2nc(NC(=O)OC)[nH]c2c1 | -9.42% |
| COCCCOc1ccnc(CS(=O)c2nc3ccccc3[nH]2)c1C (centres undefined) | 10.1% |
| CCCCc1ccc2nc(NC(=O)OC)[nH]c2c1 | 7.03% |
| CCC[C@@H]1C[C@@H](C(=O)N[C@@H]([C@H]2O[C@H](SC)[C@H](O)[C@@H](O)[C@H]2O)[C@@H](C)O)N(C)C1 | 10.4% |
| Cc1cc(=O)c2c(O)c3c(O)cc(=O)c4c3c3c(cc(O)c1c23)C(C)(C)C=4O | 9.04% [at 23.8 µM] |
| N=C(N=C(N)N)N1CCOCC1 | -7.49% |
| N[C@@H](Cc1cc(I)c(Oc2cc(I)c(O)c(I)c2)c(I)c1)C(=O)O | -28.8% |
| Cc1c(C(=O)NN2CCCCC2)nn(-c2ccc(Cl)cc2Cl)c1-c1ccc(Cl)cc1 | 20.6% |
| CC(C)c1ccc2oc3nc(N)c(C(=O)O)cc3c(=O)c2c1 | 6.14% |
| Nc1cccc2c1CN(C1CCC(=O)NC1=O)C2=O (centres undefined) | -17.4% |
| Cc1cc(C2CCCCC2)n(O)c(=O)c1 | 1.54% |
| Cc1nc2n(c(=O)c1CCN1CCC(c3noc4cc(F)ccc34)CC1)CCCC2 | 14.3% |
| Cc1ccc(C(=O)c2cc(O)c(O)c([N+](=O)[O-])c2)cc1 | -17.8% |
| CC1=C(C(=O)O)N2C(=O)[C@@H](NC(=O)[C@H](N)C3=CCC=CC3)[C@H]2SC1 | -12.6% |
| Cc1cccc(C)c1OCC(=O)N[C@@H](Cc1ccccc1)[C@@H](O)C[C@H](Cc1ccccc1)NC(=O)[C@H](C(C)C)N1CCCNC1=O | 6.57% |
| NNc1nncc2ccccc12 | 3.48% [at 23.8 µM] |
| COc1cc2nc(N3CCN(C(=O)C4CCCO4)CC3)nc(N)c2cc1OC (centres undefined) | -13.7% |
